This passage reports Potency, activation and activity change, negative = inhibition results from PubChem BioAssay (NCATS).

For assay [1], the target named is Rap guanine nucleotide exchange factor 3 (Homo sapiens) (UniProt O95398). Kind of assay: Confirmatory qHTS for agonist of cAMP-regulated guanine nucleotide exchange factor 3 (EPAC1) (AID 1645881).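 Note: EPAC1 catalysed release of BODIPY-GDP from Rap1B seen as fluorescence loss; 100% = effect of cAMP agonist control; nearly all actives have a fitted effect of over 75% in size.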 For orientation: In qHTS, concentration-response curves come from the screen itself.
Assay [2] concerns the target Rap guanine nucleotide exchange factor 4 (Homo sapiens) (UniProt Q8WZA2). Kind of assay: Confirmatory qHTS for agonist of cAMP-regulated guanine nucleotide exchange factor 4 (EPAC2) (AID 1645884).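 Note: nucleotide exchange releases bodipy-GDP from Rap1 and this lowers its fluorescence; % is set by controls: 0 for no effect and ±100 for the full control effect; nearly all actives have a fitted effect of over 65% in size.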
For assay [3] the target is unchanged. Kind of assay: Confirmatory qHTS for antagonist of cAMP-regulated guanine nucleotide exchange factor 4 (EPAC2) (AID 1645885). For activity change, negative = inhibition: % is set by controls: 0 for no effect and ±100 for the full control effect. Note: nearly all actives have a fitted effect of over 25% in size. Note: potency is the fitted concentration of half-maximal effect.
The target in assay [4] is Rap guanine nucleotide exchange factor 3 (Homo sapiens) (UniProt O95398). Kind of assay: Counterscreen qHTS for antagonist of cAMP-regulated guanine nucleotide exchange factor 3 (EPAC1) (AID 1645888).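 Note: fluorescence loss as bound BODIPY-GDP is released from Rap1B; % of control where 0% means no effect.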 In outline:
(§1)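 Rap1B–BODIPY-GDP (250 nM) with 50 uM GDP; compounds pin-transferred to 9.74 nM–152 uM final (activator) or from 7.32 nM upwards (inhibitor). Fluorescence Ex/Em 480/540 nm read at 5 and 30 min, then after adding cAMP or buffer, at room temperature.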
For orientation: Counterscreens check selectivity or assay interference.

Assay [5] shares this target. The experiment in a line: Counterscreen qHTS for agonist of cAMP-regulated guanine nucleotide exchange factor 3 (EPAC1) (AID 1645889). Note: % of control where 0% means no effect; nearly all actives have a fitted effect of over 40% in size. A digest of the protocol: as §1
The target in assay [6] is Cytochrome P450 3A4 (Homo sapiens) (UniProt P08684). Kind of assay: qHTS Assay for Inhibitors and Substrates of Cytochrome P450 3A4 (AID 884). Note: potency is the fitted concentration of half-maximal effect; nearly all actives have a fitted effect of over 50% in size. A digest of the protocol:
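20 nM human CYP3A4 with 25 uM Luciferin-PPXE (at KM) in 200 mM KPO4, preincubated 10 min with compound; NADPH regeneration started a 60 min RT reaction. Luciferin detected by luminescence, normalized to 57 uM ketoconazole as full inhibition.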

The target is the same in assay [7]. Kind of assay: qHTS Assay for Activators of Cytochrome P450 3A4 (AID 885). Note: nearly all actives have a fitted effect of over 65% in size. A digest of the protocol: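 20nM CYP3A4 + 25uM Luciferin-PPXE (=KM), 200mM KPO4; cpd 10 min RT; NADPH regen, 60 min RT; stop w/ detection buffer, 20 min; luminescence. Normalized to 57 uM ketoconazole.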
Assay [8] can be described thus: Confirmation and Secondary Assay for Modulators of Hemoglobin Beta Chain Splicing at IVS2 654 locus (AID 910).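 Note: HeLa cells stably carrying EGFP split by mutant beta-globin IVS2-654 intron; % of control where 0% means no effect.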 In outline: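 HeLa cells stably expressing EGFP interrupted by β-globin IVS2-654 intron, seeded overnight in Opti-MEM/2% FCS, then treated 2 days at 37 °C. Restored splicing read as total peak GFP intensity per well by laser scanning cytometry (488 nm excitation, 500–520 nm emission); 500 nM antisense PNA as control.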

Assay [9] can be described thus: Confirmation and Secondary Assay for Modulators of Hemoglobin Beta Chain Splicing at IVS2 705 locus (AID 930).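 Note: HeLa cells stably expressing the EGFP-705 splicing reporter; GFP fluorescence per well restored by corrected splicing of the IVS2-705 intron in EGFP; series mostly up to about 46 µM; % of control where 0% means no effect.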 A digest of the protocol:
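Stable HeLa line with EGFP disrupted by mutant beta-globin intron 2 (705). Overnight attachment, then 2 days of compound at 37C, 5% CO2. Signal: peak GFP intensity summed over objects 5-250 µm.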

Assay [10] has as its target Ubiquitin carboxyl-terminal hydrolase 1 (Homo sapiens) (UniProt O94782). Kind of assay: Inhibitors of USP1/UAF1: Pilot qHTS (AID 504865).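 Note: rhodamine fluorescence freed from ubiquitin-rhodamine substrate followed over time; top concentration of the series differs between compounds; % is set by controls: 0 for no effect and ±100 for the full control effect; nearly all actives have a fitted effect of over 35% in size.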 A digest of the protocol: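 USP1/UAF1 complex (1nM) preincubated with compound 15 min at room temperature, then Ub-Rho substrate (150nM final) added. Fluorescence read kinetically at 480/540 nm, 6 reads every 60 seconds. Buffer: 50mM HEPES pH 7.8, 0.5mM EDTA, 0.1 mg/ml BSA, 1mM TCEP, 0.01% Tween-20.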

SMILES strings stand for the structures. A number with no mark means an inactive call. Results filed as inconclusive are left out. Calls of active or inactive are those of the source. Calls come from the whole dose curve; as a rule, active = well fitted curve in the direction sought with a large enough effect; inconclusive = small, poorly fitted or top-dose-only effect, or another doubt; inactive = no such curve, though single readings can be large; an effect the other way counts as inactive or inconclusive.

Rap guanine nucleotide exchange factor 3 (Homo sapiens), sequence (O95398 whole entry, looked up): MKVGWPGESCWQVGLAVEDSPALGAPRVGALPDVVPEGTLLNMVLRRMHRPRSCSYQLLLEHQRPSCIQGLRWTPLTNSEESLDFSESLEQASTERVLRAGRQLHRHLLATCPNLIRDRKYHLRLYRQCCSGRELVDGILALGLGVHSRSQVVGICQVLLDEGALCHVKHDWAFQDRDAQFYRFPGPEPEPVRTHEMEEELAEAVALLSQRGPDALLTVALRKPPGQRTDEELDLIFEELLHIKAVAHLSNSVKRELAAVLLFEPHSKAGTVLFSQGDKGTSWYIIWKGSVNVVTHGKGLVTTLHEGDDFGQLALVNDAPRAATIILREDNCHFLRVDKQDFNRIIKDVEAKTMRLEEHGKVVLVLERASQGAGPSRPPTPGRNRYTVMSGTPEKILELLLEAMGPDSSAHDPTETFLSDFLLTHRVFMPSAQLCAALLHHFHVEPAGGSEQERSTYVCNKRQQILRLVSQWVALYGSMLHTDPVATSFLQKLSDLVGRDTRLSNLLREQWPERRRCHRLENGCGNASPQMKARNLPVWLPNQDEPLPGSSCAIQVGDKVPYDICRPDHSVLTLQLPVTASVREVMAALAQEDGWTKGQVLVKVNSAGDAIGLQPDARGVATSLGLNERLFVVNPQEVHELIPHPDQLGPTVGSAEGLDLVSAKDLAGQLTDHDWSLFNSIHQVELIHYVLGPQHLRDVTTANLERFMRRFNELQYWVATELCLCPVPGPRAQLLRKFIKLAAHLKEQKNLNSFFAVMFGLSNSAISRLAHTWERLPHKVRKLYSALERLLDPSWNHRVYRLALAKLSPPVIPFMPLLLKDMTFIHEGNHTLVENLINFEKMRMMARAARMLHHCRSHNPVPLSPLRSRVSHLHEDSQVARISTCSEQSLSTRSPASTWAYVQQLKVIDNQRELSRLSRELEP
Rap guanine nucleotide exchange factor 4 (Homo sapiens), sequence (Q8WZA2 whole entry, looked up): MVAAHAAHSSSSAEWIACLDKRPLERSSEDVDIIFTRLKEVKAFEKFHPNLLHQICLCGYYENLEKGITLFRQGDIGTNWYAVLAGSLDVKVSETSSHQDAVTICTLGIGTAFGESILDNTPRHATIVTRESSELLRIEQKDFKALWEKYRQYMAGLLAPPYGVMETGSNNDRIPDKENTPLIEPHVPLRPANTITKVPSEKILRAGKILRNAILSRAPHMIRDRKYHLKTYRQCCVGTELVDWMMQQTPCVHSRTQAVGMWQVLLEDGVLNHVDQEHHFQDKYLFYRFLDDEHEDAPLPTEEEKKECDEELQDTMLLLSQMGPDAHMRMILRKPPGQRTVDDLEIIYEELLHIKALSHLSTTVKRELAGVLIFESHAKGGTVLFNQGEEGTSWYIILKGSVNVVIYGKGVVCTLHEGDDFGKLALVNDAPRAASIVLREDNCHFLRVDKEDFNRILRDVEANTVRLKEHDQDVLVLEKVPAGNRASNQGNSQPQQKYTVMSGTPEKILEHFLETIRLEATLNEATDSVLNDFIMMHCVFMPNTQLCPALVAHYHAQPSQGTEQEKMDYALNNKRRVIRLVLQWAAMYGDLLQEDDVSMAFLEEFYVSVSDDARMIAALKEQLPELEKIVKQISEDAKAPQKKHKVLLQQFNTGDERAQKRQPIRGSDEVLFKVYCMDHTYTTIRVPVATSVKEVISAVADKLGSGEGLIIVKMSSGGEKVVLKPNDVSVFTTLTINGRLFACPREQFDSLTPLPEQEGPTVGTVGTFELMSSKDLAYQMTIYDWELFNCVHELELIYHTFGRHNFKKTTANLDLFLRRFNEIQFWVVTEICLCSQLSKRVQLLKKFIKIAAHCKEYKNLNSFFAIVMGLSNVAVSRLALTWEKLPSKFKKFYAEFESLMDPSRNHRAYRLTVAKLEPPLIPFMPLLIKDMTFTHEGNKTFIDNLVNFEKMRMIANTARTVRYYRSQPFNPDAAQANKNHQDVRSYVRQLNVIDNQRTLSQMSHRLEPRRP
Cytochrome P450 3A4 (Homo sapiens), sequence (P08684 whole entry, looked up): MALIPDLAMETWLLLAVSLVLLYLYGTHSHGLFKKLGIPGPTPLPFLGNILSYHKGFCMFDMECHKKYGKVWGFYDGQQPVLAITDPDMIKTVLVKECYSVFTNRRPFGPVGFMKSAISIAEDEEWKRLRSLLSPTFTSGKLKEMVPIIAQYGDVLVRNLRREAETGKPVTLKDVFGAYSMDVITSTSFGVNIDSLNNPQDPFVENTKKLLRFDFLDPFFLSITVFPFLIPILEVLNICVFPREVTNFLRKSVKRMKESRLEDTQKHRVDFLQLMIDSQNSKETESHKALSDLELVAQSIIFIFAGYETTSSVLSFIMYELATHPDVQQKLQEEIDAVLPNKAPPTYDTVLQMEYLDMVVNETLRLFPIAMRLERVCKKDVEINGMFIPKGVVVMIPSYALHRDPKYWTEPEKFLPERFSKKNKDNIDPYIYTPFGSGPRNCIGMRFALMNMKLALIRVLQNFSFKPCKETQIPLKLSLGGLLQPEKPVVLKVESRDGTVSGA
Ubiquitin carboxyl-terminal hydrolase 1 (Homo sapiens), sequence (O94782 whole entry, looked up): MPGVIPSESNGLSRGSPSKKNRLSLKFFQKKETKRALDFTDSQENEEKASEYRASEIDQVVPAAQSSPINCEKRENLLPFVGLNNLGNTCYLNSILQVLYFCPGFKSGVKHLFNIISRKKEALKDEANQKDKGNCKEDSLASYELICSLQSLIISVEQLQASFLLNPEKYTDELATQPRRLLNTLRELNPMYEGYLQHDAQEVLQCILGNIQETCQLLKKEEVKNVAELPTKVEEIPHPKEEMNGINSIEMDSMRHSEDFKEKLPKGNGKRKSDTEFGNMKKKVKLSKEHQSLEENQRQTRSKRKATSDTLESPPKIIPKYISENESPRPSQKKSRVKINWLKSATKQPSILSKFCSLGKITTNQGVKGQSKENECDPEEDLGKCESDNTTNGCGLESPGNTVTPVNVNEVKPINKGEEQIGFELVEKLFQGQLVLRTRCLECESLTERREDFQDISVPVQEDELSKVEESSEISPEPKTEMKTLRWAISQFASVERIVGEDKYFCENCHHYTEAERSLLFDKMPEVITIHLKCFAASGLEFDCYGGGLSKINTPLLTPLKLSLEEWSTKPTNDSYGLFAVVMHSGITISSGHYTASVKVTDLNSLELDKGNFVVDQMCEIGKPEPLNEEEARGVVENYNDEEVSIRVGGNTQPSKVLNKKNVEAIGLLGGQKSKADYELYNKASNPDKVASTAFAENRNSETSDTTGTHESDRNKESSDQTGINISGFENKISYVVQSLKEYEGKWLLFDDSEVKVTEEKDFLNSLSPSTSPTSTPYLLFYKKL

Turning to `COc1ccc(CCNC(=O)CCc2nc3sc4c(c3c(=O)[nH]2)CCCC4)cc1`, the Potency result in [1], in [2], in assay [4] and in [5] was “inactive” throughout. For the same molecule, the Potency in assay [3] is 4.78 µM (active).
With `O=C(COC(=O)Cc1ccc(Cl)cc1)Nc1ccc2[nH]c(=O)[nH]c2c1`, the Potency entry in assay [1] and in [3] was “inactive” throughout. Also, the activation in assay [2] is -3.41% [at 17.1 µM, percent relative to cAMP agonist control]; in [5], -0.761% [at 30.8 µM]. Also, in assay [4], the activity change, negative = inhibition was -14.8% [at 30.8 µM].
Turning to `COC(=O)CC1C(C)(C)C(OC(C)=O)C2CC3C4CC(=O)OC(c5ccoc5)[C@]4(C)CCC3[C@@]1(C)C2=O` (stereo not given in full), the Potency in assay [6] was 0.631 µM (active). The Potency entry in [7], in assay [8], in [9] and in assay [10] was “inactive” in each case.
